pPAFAH FP inh – pPAFAH enzyme inhibitors, primary screen, biochemical, fluorescence polarization, human. Platelet-activating factor acetylhydrolase (Homo sapiens), Q13093. recombinant pPAFAH, FP-rhodamine probe fluorescence polarization. inhibition, % at 3.39 µM. 330,000 compounds, 1.5% hits;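 active means inhibition above the mean inhibition across the screen plus 3 SD, cut at about 25% in these data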;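 further: inhibitors block binding of the rhodamine activity-based probe so polarization drops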
Target sequence (Q13093 whole entry, looked up): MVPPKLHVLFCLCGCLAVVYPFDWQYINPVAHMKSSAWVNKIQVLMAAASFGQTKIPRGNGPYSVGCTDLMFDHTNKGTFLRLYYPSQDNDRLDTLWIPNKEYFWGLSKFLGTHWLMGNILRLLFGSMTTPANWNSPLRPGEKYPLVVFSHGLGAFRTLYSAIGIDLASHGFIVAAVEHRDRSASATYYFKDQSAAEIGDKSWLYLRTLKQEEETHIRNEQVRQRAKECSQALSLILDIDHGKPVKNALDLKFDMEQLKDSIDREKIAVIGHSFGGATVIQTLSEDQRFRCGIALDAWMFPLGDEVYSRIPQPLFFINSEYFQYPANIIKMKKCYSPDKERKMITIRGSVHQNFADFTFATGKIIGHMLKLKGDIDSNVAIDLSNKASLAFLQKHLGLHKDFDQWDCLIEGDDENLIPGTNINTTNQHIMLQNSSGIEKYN
PAFAH2 FP inh – PAFAH2 enzyme inhibitors, primary screen, biochemical, fluorescence polarization, human; Platelet-activating factor acetylhydrolase 2, cytoplasmic (Homo sapiens), Q99487; recombinant PAFAH2, FP-rhodamine activity probe; inhibition, % at 3.39 µM; 340,000 compounds, 0.99% hits;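 active means inhibition above the mean over all tested compounds plus 3 SD, cut at about 30% in these data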;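 further: inhibitors block probe labeling of enzyme so polarization drops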
PAFAH1B3 inh – PAFAH1B3 enzyme inhibitors, primary screen, biochemical, fluorescence polarization, human; Platelet-activating factor acetylhydrolase IB subunit alpha1 (Homo sapiens), Q15102; recombinant PAFAH1B3, FP-rhodamine probe; inhibition, % at 3.39 µM; 340,000 compounds, 0.28% hits; AID 492972, 2010;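 active means inhibition above the screen-wide average of all tested compounds plus 3 SD, cut at about 25% in these data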
Target sequence (Q15102 whole entry, looked up): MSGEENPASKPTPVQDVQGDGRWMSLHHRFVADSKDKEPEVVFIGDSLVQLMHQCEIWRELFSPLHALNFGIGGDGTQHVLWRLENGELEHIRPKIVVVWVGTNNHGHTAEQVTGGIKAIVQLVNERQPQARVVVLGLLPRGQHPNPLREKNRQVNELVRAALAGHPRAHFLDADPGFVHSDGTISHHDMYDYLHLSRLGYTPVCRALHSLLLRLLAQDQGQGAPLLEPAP
Fam108B counter – mouse Fam108B serine hydrolase inhibitors, primary screen, counter-screen for RBBP9 inhibitor project, biochemical, fluorescence polarization | recombinant Fam108B, FP-Rh probe fluorescence polarization | inhibition, % at 9.51 µM | 300,000 compounds, 0.33% hits | AID 1947, 2009;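 active means inhibition above the screen mean inhibition plus 3 SD, computed separately per campaign, cut at about 18% in these data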;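 further: inhibitors lower polarization as less probe binds the enzyme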
PAFAH1B2 FP inh – PAFAH1B2 enzyme inhibitors, primary screen, biochemical, fluorescence polarization, human | Platelet-activating factor acetylhydrolase IB subunit alpha2 (Homo sapiens), P68402 | recombinant PAFAH1B2, FP-rhodamine activity probe | inhibition, % at 3.39 µM | 340,000 compounds, 1.2% hits | AID 492953, 2010;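 active means inhibition above the mean of all tested compounds plus 3 SD, cut at about 24% in these data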
PME-1 inh – PME-1 inhibitors via competitive probe labeling, primary screen, biochemical, fluorescence polarization, FP-Rh probe, HTS. Protein phosphatase methylesterase 1 (Homo sapiens), Q9Y570. recombinant PME-1. inhibition, % at 5.9 µM. 320,000 compounds, 0.53% hits;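 active means inhibition above the campaign mean of all compounds plus 3 SD, cut at about 26% in these data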;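 further: competitive labeling of PME-1 active site by serine hydrolase directed probe; inhibitors block probe labeling so polarization falls and inhibition rises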
PAFAH2 FP conf – PAFAH2 enzyme inhibitors, confirmation, biochemical, fluorescence polarization, human | recombinant PAFAH2, FP-rhodamine activity probe | shares compounds with PAFAH2 FP inh | inhibition, % at 3.39 µM | 2,300 compounds, 65% hits | AID 493030, 2011;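 active means mean inhibition over three repeats above a set limit taken from the earlier primary screen, cut at about 30% in these data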;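 further: inhibitor blocks binding of rhodamine activity probe so polarization falls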
Each line names hits and unclear results; the compound was inactive in the other large screens (follow-up assays come after a bar, where shown). Only some compounds are listed: those with a hit (about 2.8% of all), similar ones and a draw of the others.

O=C(COC(=O)c1ccc(F)c(S(=O)(=O)N2CCCCC2)c1)NCc1ccc(F)cc1	PAFAH2 FP inh 32.3 | PAFAH2 FP conf inactive
Nc1cccc(C(=O)OCC(=O)NC2CCCc3ccccc32)c1 (centres undefined)	PAFAH2 FP inh 52.6 | PAFAH2 FP conf inactive
CCCCOc1ccc(C(=O)Nc2ccc(S(=O)(=O)Nc3onc(C)c3C)cc2)cc1	none
COc1ccc(C(=O)O/N=C(/C)c2cccs2)cc1	PAFAH2 FP inh 64 | PAFAH2 FP conf 55
COc1ccccc1C(=O)NC(=O)COC(=O)Cc1ccccc1[N+](=O)[O-]	none
CC1CC1C(=O)OCC(=O)Nc1cccc([N+](=O)[O-])c1 (centres undefined)	PAFAH2 FP inh 82.1 | PAFAH2 FP conf 83.6
COc1ccc(CCNC(=O)c2ccc(=O)[nH]c2)cc1	none
Cc1cccc(C(=O)O/N=C2\CCS(=O)(=O)c3sccc32)c1	PAFAH2 FP inh 77.9 | PAFAH2 FP conf 76.7
O=[N+]([O-])c1ccc(SCCc2ccncc2)cc1	PAFAH2 FP inh 34.4 | PAFAH2 FP conf inactive
Cc1noc(C)c1NC(=O)N(C)C[C@H]1Oc2ccc(NC(=O)Nc3ccccc3)cc2C(=O)N([C@H](C)CO)C[C@@H]1C	none (no result: Fam108B counter, PME-1 inh)
CS(=O)(=O)c1ccc(C(=O)OCC(=O)Nc2cccc(S(=O)(=O)N3CCCC3)c2)cc1	none
CCOC(=O)c1c(C)oc2c1c(C(c1ccccc1)N1CCOCC1)c(O)c1ccccc12 (centres undefined)	none
Cc1ccccc1C(=O)NNC(=S)Nc1cccc(C(F)(F)F)c1	none
CCN(CC)S(=O)(=O)c1ccc2c(c1)nc(CCC(=O)OCC(=O)Nc1c(F)cccc1F)n2C	PAFAH2 FP inh 49.2 | PAFAH2 FP conf 45.6
N/C(Cc1ccc(Cl)cc1Cl)=N\OC(=O)c1cccs1	PAFAH2 FP inh 88 | PAFAH2 FP conf 84
CCOC(=O)C(C)NC(=O)c1cn(-c2ccc(OC)cc2)c(=O)c2ccccc12 (centres undefined)	none
COc1ccc(C(=O)OCC(=O)NC2CCCC2)cc1OC	PAFAH2 FP inh 75.8 | PAFAH2 FP conf 80.3
CCn1cc(S(=O)(=O)NCc2ccc(OC)cc2)cn1	none
COc1ccc2c(c1)CCC/C2=N/OC(=O)c1ccccc1OC	none
O=C(COC(=O)c1ccc(O)cc1O)NC1CCCCCC1	PAFAH2 FP inh 46.4 (no result: Fam108B counter) | PAFAH2 FP conf 31.2
CC(C)C[C@H](NC(=O)N1c2ccccc2NC(=O)[C@@H]1C(C)C)C(=O)N[C@@H](Cc1ccccc1)C(=O)O	none
CCOC(=O)C1CCCN(S(=O)(=O)c2c(C(=O)N3CCCCC3)c(C)n(C)c2C)C1 (centres undefined)	none
CC(C)Oc1ccc(OCCSc2nc3ccccc3n2CC(=O)O)cc1	none
Cc1cc(C)c(NC(=O)COC(=O)/C=C/c2cccs2)c(C)c1	PAFAH2 FP inh 35.5 | PAFAH2 FP conf 31.1
O=C(CCn1c(=O)oc2ccccc21)Nc1cccc(Cl)c1	PAFAH2 FP inh 42.8 | PAFAH2 FP conf inactive
COCCOC(=O)c1c(C)n(C)c2ccc(OC(=O)C3CC3)cc12	PAFAH2 FP inh 39 | PAFAH2 FP conf inactive
COc1cccc(/C=C/C(=O)OCC(=O)NC2CC2)c1OC	PAFAH2 FP inh 68.1 (no result: Fam108B counter, PME-1 inh) | PAFAH2 FP conf 58.0
Cc1ccc(C(=O)OCC(=O)NC2CCCC(C)C2C)cc1S(=O)(=O)N1CCCCC1 (centres undefined)	PAFAH2 FP inh 39.4 (no result: Fam108B counter) | PAFAH2 FP conf inactive
CCCCNC(=O)Cc1cc(=O)[nH]c(=O)[nH]1	none
Cc1ccsc1C(=O)OCc1nc2ccsc2c(=O)[nH]1	none
O=c1[nH][nH]c(=O)c2c(NS(=O)(=O)c3ccccc3)cccc12	none
CNS(=O)(=O)c1cccc(C(=O)OCC(=O)Nc2ccc(OC)cc2[N+](=O)[O-])c1	PAFAH2 FP inh 31.2 | PAFAH2 FP conf inactive
O=C(CNC(=O)C12CC3CC(CC(C3)C1)C2)N1CCN(S(=O)(=O)/C=C/c2ccccc2)CC1	PAFAH2 FP inh 35.3 | PAFAH2 FP conf inactive
O=C(CCNC(=O)c1ccccc1)OCC(=O)c1ccccc1	PAFAH2 FP inh 32.8 | PAFAH2 FP conf inactive
Oc1oc(-c2ccccc2)nc1C=NCc1ccncc1	PAFAH2 FP inh 52 | PAFAH2 FP conf 37
CCN(CC)S(=O)(=O)c1ccc(O)c(NC(=O)CN2CCc3ccccc3C2)c1	PAFAH2 FP inh 55.7 | PAFAH2 FP conf 55.9
O=C(O/N=C1\CCS(=O)(=O)c2sccc21)C1CC1	PAFAH2 FP inh 81.3 | PAFAH2 FP conf 84.1
Cc1ccc(S(=O)(=O)NCCSCc2ccccc2)cc1	none
CCN(CC)S(=O)(=O)c1ccc2c(c1)nc(CCC(=O)Nc1ccc3c(c1)OCO3)n2C	none
Cc1cccc(C(=O)NCC(=O)OCC(=O)NC2CCCCC2)c1	PAFAH2 FP inh 56.9 (no result: Fam108B counter, PME-1 inh) | PAFAH2 FP conf 41.5
CCOC(=O)CNC(=S)N(Cc1ccco1)Cc1ccccc1Cl	none
O=C(COC(=O)c1cccc(S(=O)(=O)N2CCCCC2)c1)NC1CCCCC1	PAFAH2 FP inh 77.0 (no result: Fam108B counter) | PAFAH2 FP conf 75.7
CC1(C)CC(NC(=O)C(=O)NCCc2ccc(Cl)cc2)CC(C)(C)N1	none
COc1ccccc1N1CCN(c2nccc(C)n2)CC1	none
COc1cccc(NC(=O)COC(=O)C2CC2)c1	PAFAH2 FP inh 68.9 (no result: Fam108B counter, PME-1 inh) | PAFAH2 FP conf 56.9
Cc1nn(C(=O)c2ccco2)c(C)c1Sc1ccc(Cl)cc1	none
Cc1noc(C)c1NC(=O)Nc1ccc2c(c1)C(=O)N([C@H](C)CO)C[C@H](C)[C@@H](CN(C)C(=O)Nc1c(C)noc1C)O2	none (no result: Fam108B counter, PME-1 inh)
Cc1cc(C(=O)COC(=O)c2ccc(O)cc2)c(C)n1-c1ccccc1F	PAFAH2 FP inh 38.5 | PAFAH2 FP conf inactive
CC(C)N(C(=O)[C@H]1C[C@H](CC(=O)NCC23CC4CC(CC(C4)C2)C3)C(=O)N2CCc3c([nH]c4ccc(Cl)cc34)[C@]12C)C(C)C	none (no result: Fam108B counter, PME-1 inh)
Cc1cccc(C(=O)NCCCNC(=O)c2cccnc2)c1	none
Cc1ccc(C)c(SCC(=O)NC(=O)NCc2ccccc2)c1	none
CC(=O)Nc1cccc(C(=O)OCC(=O)NC2CCCCCCC2)c1	PAFAH2 FP inh 84.2 (no result: Fam108B counter) | PAFAH2 FP conf 83.5
COc1cccc(NC(=O)COC(=O)C2CCCCC2)c1	PAFAH2 FP inh 82.1 (no result: Fam108B counter, PME-1 inh) | PAFAH2 FP conf 63.2
COc1ccc(C(=O)O/N=C(\C)c2nccs2)cc1	PAFAH2 FP inh 67 | PAFAH2 FP conf 60
COc1ccc(-c2c(C)nn3c(N4CCN(Cc5ccccc5)CC4)cc(C)nc23)cc1OC	none
O=C(COC(=O)c1ccc(Cl)c(S(=O)(=O)N2CCCC2)c1)NC1CCCCC1	PAFAH2 FP inh 36.0 | PAFAH2 FP conf inactive

Source: PubChem
